Experimental data: PMC10726135, “HNF4α isoforms regulate the circadian balance between carbohydrate and lipid metabolism in the liver”
The full ranking holds about 18,000 sequences; the median of “log2 normalized intensity” is about 0.39, and the highest 2% start at about 6.6. For the sample, the highest values were picked, then their nearest neighbours and some sequences at random.

target: T1, HNF4alpha2 (COS-7 nuclear extract) (Homo sapiens, UniProt P41235 1-474); test: protein-binding microarray; COS-7 nuclear extract on double-stranded Agilent 4x180k PBM; binding buffer, salt, pH and temperature not given in the material; high values mean tight binding; settings: chain copies: 2; label: 3' end of strand 1 on the slide; dsDNA, one strand shown
T1 sequence: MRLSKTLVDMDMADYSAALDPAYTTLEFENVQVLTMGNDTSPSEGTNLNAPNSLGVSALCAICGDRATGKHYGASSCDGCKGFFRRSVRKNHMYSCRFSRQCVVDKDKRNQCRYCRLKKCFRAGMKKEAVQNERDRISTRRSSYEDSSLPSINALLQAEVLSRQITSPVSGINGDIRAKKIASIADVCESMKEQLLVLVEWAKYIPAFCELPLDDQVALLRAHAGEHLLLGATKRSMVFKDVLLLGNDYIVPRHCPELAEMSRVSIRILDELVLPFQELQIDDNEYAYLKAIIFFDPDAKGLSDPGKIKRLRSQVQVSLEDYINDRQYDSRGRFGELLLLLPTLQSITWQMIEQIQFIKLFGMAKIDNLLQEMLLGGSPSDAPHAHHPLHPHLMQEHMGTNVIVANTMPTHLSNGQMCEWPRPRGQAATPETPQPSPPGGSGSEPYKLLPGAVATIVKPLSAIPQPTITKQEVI
Summary of the method: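 Double-stranded oligonucleotides of ~60 nt, representing ~44,000 test sequences in quadruplicate, made up a custom Agilent SurePrint G3 4x180k array. Nuclear extracts from COS-7 cells transiently transfected by CaPO4 with a human HNF4α isoform expression vector were applied, and bound HNF4α was imaged at 2-µm resolution on an Agilent G2565CA scanner. Binding signal refers to the background-corrected, normalized gProcessedSignal output of Agilent software.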

Sequence	binding signal [log2 normalized intensity]
CCAAAGTCCAAAGTCCAGTCTTATCTGAGAGCCTAGGGAGATTAGAGTATCGGTCGA	7.12
TCCCTATGTTGTCCCTGCCCTTTGTCCAGGGCCTAGGGAGATTAGAGTATCGGTCGA	3.89
AAAGGGCAAAGGTCAGCTCATTCCCTAGGGGCCTAGGGAGATTAGAGTATCGGTCGA	6.27
TGGACTTTGCACTAAAAGCCATGAGAAGGTGCCTAGGGAGATTAGAGTATCGGTCGA	4.84
ACCGACCTTTGGTTCCTGAACTCAAACCCCGCCTAGGGAGATTAGAGTATCGGTCGA	2.57
GATTGACTCAGGCATTCTGACCTTTGTCTCGCCTAGGGAGATTAGAGTATCGGTCGA	7.05
GTTAGATTAGTGTGCAGCTTTGTGTAAAACGCCTAGGGAGATTAGAGTATCGGTCGA	0.946
GATCAAAGGTCGGTTTTAGGACAACATGAGGCCTAGGGAGATTAGAGTATCGGTCGA	4.52
GATGAGTGACCTTTGACCTCAGAGAGCCGGGCCTAGGGAGATTAGAGTATCGGTCGA	9.56
CATGTGGGTCCAAAGAACATTGCATTCCTTGCCTAGGGAGATTAGAGTATCGGTCGA	1.55
ATCCTTCTTGACCAGGCAAGCTTGACCTTTGCCTAGGGAGATTAGAGTATCGGTCGA	7.07
GTTGCTTCCACCTATGAGTCTGTAAAGTCAGCCTAGGGAGATTAGAGTATCGGTCGA	0.468
ATGGGATGACCTTTGAGCAATAGGAAATGGGCCTAGGGAGATTAGAGTATCGGTCGA	4.18
GAATGCAACCACACCAACATGGACTTTGTCGCCTAGGGAGATTAGAGTATCGGTCGA	6.09
GCCACATTCCCCGACTCCTGGGTGTGAGATGCCTAGGGAGATTAGAGTATCGGTCGA	0.517
GTACCTTGACCTTCTCTGTTAACCCTTTGCGCCTAGGGAGATTAGAGTATCGGTCGA	3.76
TTTCTTAATTGCCCTTTGCCCTTTGCCCAAGCCTAGGGAGATTAGAGTATCGGTCGA	8.01
AATGGAAGAATCACAGTGTGGGGCAAATCTGCCTAGGGAGATTAGAGTATCGGTCGA	-0.752
CCTCCAGGCCCCAGCCACGCCCTCTAACCCGCCTAGGGAGATTAGAGTATCGGTCGA	2.92

Sequence	binding signal [log2 normalized intensity]
AGGTGACCTTTGCTCCGGTTCCCAATAAGTGCCTAGGGAGATTAGAGTATCGGTCGA	5.06
GTATTAACATGTAAATATGACCTTTGCTTTGCCTAGGGAGATTAGAGTATCGGTCGA	6.44
TTGCCCTTTGCCCAACCCTCTCCCACTCCCGCCTAGGGAGATTAGAGTATCGGTCGA	4.91
CAGTTATCAGACAGAGGAATTCAGCAGGATGCCTAGGGAGATTAGAGTATCGGTCGA	-0.611
ATGGAGCTGGAGGGCAAAGGTCAGAGGCTGGCCTAGGGAGATTAGAGTATCGGTCGA	6.39
GTAGAGACCTGTCTTCCTGGTGACCTTTGTGCCTAGGGAGATTAGAGTATCGGTCGA	7.11
CGAGTCAAGGGTCAATCCTCTCTTTGGAATGCCTAGGGAGATTAGAGTATCGGTCGA	2.31
CCTTTGGACTGTGACCCCACCTCTCAGACAGCCTAGGGAGATTAGAGTATCGGTCGA	4.83
ATGTGGTCAAAACTTTGTTTGAGTTCCAAAGCCTAGGGAGATTAGAGTATCGGTCGA	1.07
GACCTTTGCCCTCTGGCCCTTAAAGGCTTTGCCTAGGGAGATTAGAGTATCGGTCGA	6.99
TGTCGTTTGCTTAGTCTTATCTGAGGTGCCGCCTAGGGAGATTAGAGTATCGGTCGA	0.932
ACACACACATTGCAGTATGCCCCCCCACCCGCCTAGGGAGATTAGAGTATCGGTCGA	6.13
CTCATTCCTATTCGGTGCTGACCTTTGTTCGCCTAGGGAGATTAGAGTATCGGTCGA	7.77
GTCAAACTTTGGACCCACTGCAGGATTGGAGCCTAGGGAGATTAGAGTATCGGTCGA	3.52
AGTCTTGAGTCCCAAAGTCCAAAGGCAGTCGCCTAGGGAGATTAGAGTATCGGTCGA	2.83
TCTTGGAATGTTGAACCTTTCTTTGTCTTTGCCTAGGGAGATTAGAGTATCGGTCGA	2.24
TTCAGCCATTTTATGACCATGAGGTGACGGGCCTAGGGAGATTAGAGTATCGGTCGA	1.6
ACTACCTCTTTAGGCTGGACTCTGACCCATGCCTAGGGAGATTAGAGTATCGGTCGA	6.75
ATCCTTATCTTGTAGAAAAGTGCATGGATTGCCTAGGGAGATTAGAGTATCGGTCGA	0.836

Sequence	binding signal [log2 normalized intensity]
TGGTGCCCTCTGAGTGTTTGACCTTTCACCGCCTAGGGAGATTAGAGTATCGGTCGA	7.66
CCTTGACACATCTGATTAGAGGCTCAGGTAGCCTAGGGAGATTAGAGTATCGGTCGA	-0.794
CCTTTACCCTGACCTGTCAAGCAATGATCTGCCTAGGGAGATTAGAGTATCGGTCGA	1.25
GGGAAACACAGACTCCAAAGAATGGAAGGCGCCTAGGGAGATTAGAGTATCGGTCGA	-0.871
GAATTTCATTTTGCTCTTTGTTCAGATACAGCCTAGGGAGATTAGAGTATCGGTCGA	1.33
AGGGAGGGGAGAGGGGGTTAAAGGTTATTTGCCTAGGGAGATTAGAGTATCGGTCGA	4.97
CGACCTCCCCGTCACCCTCCCCGCCACCCCGCCTAGGGAGATTAGAGTATCGGTCGA	6.67
ATGCTAAAGTCTACATTCTAGATGACCCCTGCCTAGGGAGATTAGAGTATCGGTCGA	5.66
GGGGGCAAGGTACACCATCTATGAGCTCAAGCCTAGGGAGATTAGAGTATCGGTCGA	1.28
TGACCTTTGCTCCAGTTCCCAATAATTTCCGCCTAGGGAGATTAGAGTATCGGTCGA	4.46
ACTGACCTTTGAGAGTCAACACTGAAATAGGCCTAGGGAGATTAGAGTATCGGTCGA	1.42
GACCTTGTTTTCAATGACTACCTGTTACCCGCCTAGGGAGATTAGAGTATCGGTCGA	1.45
GAGAAAAAGTCAACACTTAGGGTGGATACTGCCTAGGGAGATTAGAGTATCGGTCGA	-0.81
TGGATGGGGGAGGGGACTTCGCTGGAGGTGGCCTAGGGAGATTAGAGTATCGGTCGA	-0.382
CCCCCACTGCCTGACCCCAAGTAATAGCCGGCCTAGGGAGATTAGAGTATCGGTCGA	5.25
AACTTCTTATCACTTGGTGGACATGGTTCAGCCTAGGGAGATTAGAGTATCGGTCGA	2.02
AGTGGACTTTGACCTTGTTTTCAATGACTAGCCTAGGGAGATTAGAGTATCGGTCGA	7.31
CCTCTCTCTCTCTCTCTCACACACACACACGCCTAGGGAGATTAGAGTATCGGTCGA	2.09
ATGAGATACCCATTCACATGACCTTTGTCCGCCTAGGGAGATTAGAGTATCGGTCGA	8.34
